Among the test systems are NCI-H23 lung; NCI-H226 lung; NCI-H322M lung; HOP-62 NSCLC; NCI-H460 lung; HOP-92 NSCLC; NCI-H522 lung; A549/ATCC NSCLC; 786-0 renal; COLO 205 colon.
Holding throughout (test): NCI-60 one-dose screen, 48 h (100 = growth as untreated, 0 = no growth, -100 = all killed)
Holding throughout (conditions): 10 µM unless noted

This is part of a sample that, as a whole, favours compounds with a hit. Of some 83,000 tested, about 20% had one in any assay.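 Single-concentration screen, 48 h exposure, 96-well plates. Endpoint: percent growth. Below 10 = active.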 Unmarked numbers belong to inactive results. Active and inactive are the calls of the source.

Take `O=C(COc1ccc(-c2nc3ccccc3[nH]2)cc1)N=Nc1c(O)[nH]c2ccc(Cl)cc12`: the growth is 87.3% with NCI-H23 lung; 97% in the assay with NCI-H226 lung; 101% in the assay with NCI-H322M lung; 99.9% in the assay with HOP-62 NSCLC; 30.7% in the assay with NCI-H460 lung; 93% in the assay on HOP-92 NSCLC. For the same molecule, the growth is 93.6% with NCI-H522 lung, 99% in the assay on A549/ATCC NSCLC, 46% in the assay with 786-0 renal and 53.3% with COLO 205 colon.
Turning to `c1ccc(C2=NN[C@H](c3cn(-c4ccccc4)nc3-c3ccccc3)C2)cc1`, the growth with NCI-H23 lung was 59.3%; with NCI-H226 lung, 25.5%; in the assay with NCI-H322M lung, 47.8%; with HOP-62 NSCLC it was -14.5% (active); in the assay with NCI-H460 lung it was 29%; with HOP-92 NSCLC it was 34.6%. Besides, the growth with NCI-H522 lung is 75.6%; in the assay on A549/ATCC NSCLC, 17.1%; in the assay on 786-0 renal, 6.85% (active); in the assay with COLO 205 colon, 66.5%.
For `COCCNC(=O)c1ccc(-c2nc3ccc4[nH]ncc4c3c3c2CCCC3)cc1`, the growth in the assay on NCI-H23 lung is 43.5%; in the assay with NCI-H226 lung, 50.7%; in the assay with NCI-H322M lung, 29.1%; with HOP-62 NSCLC, 40.1%; in the assay with NCI-H460 lung it was 27.1%; with HOP-92 NSCLC it was 56.8%. Besides, the growth in the assay on NCI-H522 lung was 30.6%; with A549/ATCC NSCLC, 30.4%; in the assay with 786-0 renal, 31.7%; in the assay with COLO 205 colon it was 27.7%.
On to `CCOC(=O)c1cc(C(=O)c2cc(OC)c(OC)c(OC)c2)n2ccc(-c3ccncc3)cc12`, for which the growth with NCI-H23 lung is 94.8%; with NCI-H226 lung, 95.9%; in the assay on NCI-H322M lung, 106%; in the assay with HOP-62 NSCLC, 90.1%; in the assay with NCI-H460 lung, 97.4%; in the assay on HOP-92 NSCLC, 65.8%. The growth in the assay with NCI-H522 lung is 68.7%; in the assay with A549/ATCC NSCLC it was 80%; in the assay on 786-0 renal it was 90.2%; in the assay on COLO 205 colon, 103%.
`COC(=O)[C@H]1CCCN1C[C@@H](O)CN1C(=O)/C(=C\c2cc(OC)c(OC)c(OC)c2)c2ccccc21`: the growth in the assay with NCI-H23 lung is 106%; in the assay with NCI-H226 lung it was 96.6%; with NCI-H322M lung it was 106%; in the assay on HOP-62 NSCLC, 108%; with NCI-H460 lung it was 94.9%; in the assay with HOP-92 NSCLC, 105%. The growth in the assay on NCI-H522 lung is 97.8%; with A549/ATCC NSCLC, 90.3%; in the assay with 786-0 renal it was 101%; with COLO 205 colon, 121%.
As for `COc1cc2c(c(OC)c1OC)CCC(c1cccc(C(=O)Nc3cccc(Br)c3)c1)O2` (stereo not given), the growth was 77.5% in the assay on NCI-H23 lung; 69.9% in the assay on NCI-H226 lung; 50.9% in the assay with NCI-H322M lung; 96.8% with HOP-62 NSCLC; 70.5% with NCI-H460 lung; 6.24% (active) with HOP-92 NSCLC. In addition, the growth was 48.8% in the assay with NCI-H522 lung, 64.5% with A549/ATCC NSCLC, 81% in the assay with 786-0 renal and 88.3% in the assay on COLO 205 colon.
Regarding `COc1ccc2c3c([nH]c2c1)C(=O)c1nc(C)ccc1C3=O`, the growth was 3.17% (active) in the assay on NCI-H23 lung; 66.1% with NCI-H226 lung; 43.4% in the assay with NCI-H322M lung; 46.6% in the assay on HOP-62 NSCLC; -34.9% (active) with NCI-H460 lung; 86% in the assay with HOP-92 NSCLC. In addition, the growth in the assay on NCI-H522 lung was 56%; with A549/ATCC NSCLC, -11.9% (active); with 786-0 renal, 79.7%; with COLO 205 colon, 63.2%.
As to `N#Cc1cccc(NC(=O)c2oc3ccccc3c2-c2cnn(-c3ccccc3)c2)c1`, the growth in the assay on NCI-H23 lung is 83.7% [50 µM]; in the assay with NCI-H226 lung it was 72.5% [50 µM]; with NCI-H322M lung, 74.1% [50 µM]; in the assay with HOP-62 NSCLC, 92.6% [50 µM]; with NCI-H460 lung it was 84.3% [50 µM]; with HOP-92 NSCLC it was -23.3% [50 µM] (active). The growth with NCI-H522 lung was 59% [50 µM]; with A549/ATCC NSCLC, 81.4% [50 µM]; with 786-0 renal it was 85.7% [50 µM]; in the assay with COLO 205 colon, 91.8% [50 µM].
As to `O=C1c2cccnc2C(=O)c2c1c(C(=O)NCCn1ccnc1)c1ccccn21`, the growth in the assay on NCI-H23 lung is 5.02% (active); in the assay on NCI-H226 lung it was 51.5%; in the assay on NCI-H322M lung, 22.3%; with HOP-62 NSCLC it was 14%; with NCI-H460 lung it was -41.3% (active); with HOP-92 NSCLC it was 56.3%. Moreover, the growth in the assay with NCI-H522 lung is -9.62% (active); with A549/ATCC NSCLC, 1.78% (active); with 786-0 renal, 49%; in the assay with COLO 205 colon, -27.6% (active).
Regarding `NC(=O)CCC(C(=O)O)N1C(=O)c2ccc(O)cc2C1=O` (stereo not given), the growth in the assay with NCI-H23 lung is 118%; with NCI-H226 lung, 107%; with NCI-H322M lung, 112%; in the assay on HOP-62 NSCLC, 113%; with NCI-H460 lung it was 109%; in the assay with HOP-92 NSCLC it was 93.2%. Further, the growth is 102% in the assay with NCI-H522 lung, 122% in the assay with A549/ATCC NSCLC, 111% with 786-0 renal and 119% in the assay on COLO 205 colon.
For `CCCCCOc1ccc(C(=O)/C(Br)=C/C(=O)O)cc1`, the growth was 91.9% in the assay with NCI-H23 lung; 106% in the assay with NCI-H226 lung; 104% in the assay on NCI-H322M lung; 214% in the assay on HOP-62 NSCLC; 103% with NCI-H460 lung; 99.2% with HOP-92 NSCLC. The growth in the assay on NCI-H522 lung is 89.2%; with A549/ATCC NSCLC, 104%; in the assay on 786-0 renal it was 98.8%; with COLO 205 colon, 105%.
On to `CCOC(=O)c1c(C)nc2c(c1N)CC(=O)N2Cc1cc(F)cc(Cl)c1`, for which the growth in the assay with NCI-H23 lung was 81.8%; in the assay with NCI-H226 lung, 89.1%; with NCI-H322M lung it was 107%; in the assay with HOP-62 NSCLC, 89.7%; in the assay with NCI-H460 lung, 98.1%; with HOP-92 NSCLC, 78.1%. In addition, the growth is 66.8% in the assay on NCI-H522 lung, 82.8% with A549/ATCC NSCLC, 88.2% in the assay with 786-0 renal and 121% in the assay with COLO 205 colon.

The values are drawn from PubChem BioAssay (NCI).
